# What was measured:
# DDX1 = DDX1 (UniProt Q92499); assay: cross-linking mass spectrometry; conditions: DSS, purified complex
# RTCB = RTCB (UniProt Q9Y3I0); assay: cross-linking mass spectrometry; conditions: DSS, purified complex
# Chain of RTCB (Q9Y3I0 whole entry): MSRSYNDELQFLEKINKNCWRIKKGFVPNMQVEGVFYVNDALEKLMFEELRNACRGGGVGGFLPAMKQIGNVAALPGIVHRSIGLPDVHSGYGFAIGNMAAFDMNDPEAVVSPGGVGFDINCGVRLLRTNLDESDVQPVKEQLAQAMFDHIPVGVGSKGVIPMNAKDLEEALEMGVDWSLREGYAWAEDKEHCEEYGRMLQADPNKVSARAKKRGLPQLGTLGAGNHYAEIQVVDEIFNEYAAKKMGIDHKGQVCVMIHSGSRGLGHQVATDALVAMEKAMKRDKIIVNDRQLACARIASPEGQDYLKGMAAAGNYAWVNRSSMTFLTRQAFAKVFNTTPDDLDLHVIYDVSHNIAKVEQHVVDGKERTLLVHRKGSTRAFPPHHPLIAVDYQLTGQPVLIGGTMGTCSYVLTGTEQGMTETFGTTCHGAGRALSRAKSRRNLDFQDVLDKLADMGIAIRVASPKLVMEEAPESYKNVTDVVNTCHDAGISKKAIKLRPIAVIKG
# Chain of FAM98B (Q52LJ0 whole entry): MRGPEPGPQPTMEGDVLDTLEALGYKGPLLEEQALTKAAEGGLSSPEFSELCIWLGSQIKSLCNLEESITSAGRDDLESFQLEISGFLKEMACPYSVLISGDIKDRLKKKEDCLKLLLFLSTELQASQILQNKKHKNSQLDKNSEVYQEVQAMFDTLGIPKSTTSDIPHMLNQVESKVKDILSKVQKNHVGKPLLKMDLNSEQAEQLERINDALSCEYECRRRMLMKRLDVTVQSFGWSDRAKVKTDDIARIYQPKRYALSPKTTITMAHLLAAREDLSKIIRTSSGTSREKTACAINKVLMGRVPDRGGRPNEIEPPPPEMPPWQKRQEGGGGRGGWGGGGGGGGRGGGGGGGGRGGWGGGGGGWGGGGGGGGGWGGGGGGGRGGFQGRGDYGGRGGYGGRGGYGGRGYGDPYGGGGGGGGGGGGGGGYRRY
# Chain of DDX1 (Q92499 whole entry): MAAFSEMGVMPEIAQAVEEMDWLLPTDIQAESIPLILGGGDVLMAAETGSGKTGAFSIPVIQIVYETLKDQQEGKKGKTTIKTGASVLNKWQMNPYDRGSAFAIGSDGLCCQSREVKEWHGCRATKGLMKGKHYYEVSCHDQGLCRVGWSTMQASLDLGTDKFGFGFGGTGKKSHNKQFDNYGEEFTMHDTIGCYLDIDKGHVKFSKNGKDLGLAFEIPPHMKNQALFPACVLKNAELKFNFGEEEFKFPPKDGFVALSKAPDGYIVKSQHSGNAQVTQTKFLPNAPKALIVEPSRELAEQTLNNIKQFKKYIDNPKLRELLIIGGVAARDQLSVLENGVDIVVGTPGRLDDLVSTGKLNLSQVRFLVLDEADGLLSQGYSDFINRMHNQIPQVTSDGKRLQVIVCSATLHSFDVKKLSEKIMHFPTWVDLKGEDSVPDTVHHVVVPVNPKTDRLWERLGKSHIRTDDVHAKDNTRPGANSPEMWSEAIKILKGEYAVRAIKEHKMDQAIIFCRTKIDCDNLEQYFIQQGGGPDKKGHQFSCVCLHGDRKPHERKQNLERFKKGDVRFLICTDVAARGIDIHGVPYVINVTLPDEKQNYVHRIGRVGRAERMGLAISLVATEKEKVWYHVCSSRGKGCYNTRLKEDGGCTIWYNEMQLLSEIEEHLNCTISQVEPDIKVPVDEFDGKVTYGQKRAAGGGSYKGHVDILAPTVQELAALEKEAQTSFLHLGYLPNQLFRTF
substance,measurement,setting,value
"FAM98B, Q52LJ0",cross-linked residues,DDX1,K245 - K693
same,cross-linked residues,RTCB,K280 - K245
